Assay results published in PubChem BioAssay (NCATS).
Records with an inconclusive call do not appear. A call without a number means that no potency is given here. Calls of active or inactive are those of the source. Unless noted, calls come from the whole dose curve; as a rule, active = well fitted curve in the direction sought with a large enough effect; inconclusive = small, poorly fitted or top-dose-only effect, or another doubt; inactive = no such curve, though single readings can be large; an effect the other way counts as inactive or inconclusive. Numbered stars: 1 amine (or outer) side, 2 acyl side, 3 side chain; on linkers, the order of the positions; unused ones are H or OH. Bridge positions count the residues as written; N and C are the ends. Square brackets hold non-standard residues; d marks the D form. Peptide text beside a SMILES is read from it. I, II: the chains in the order shown. Actinocin(9to1) = Cc1c2oc3c(C)ccc(C(=O)[*:1])c3nc-2c(C(=O)[*:2])c(N)c1=O; aThr = C[C@H](O)[C@H](N)C(=O)O; NMeV = CN[C@H](C(=O)O)C(C)C; Sar = CNCC(=O)O

Tests used:
[1] = target: Cytochrome P450 3A4 (Homo sapiens) (UniProt P08684); assay: qHTS Assay for Inhibitors and Substrates of Cytochrome P450 3A4 (AID 884); note: potency is the fitted concentration of half-maximal effect; nearly all actives have a fitted effect of over 50% in size
Sequence of Cytochrome P450 3A4 (Homo sapiens) (P08684 whole entry, looked up): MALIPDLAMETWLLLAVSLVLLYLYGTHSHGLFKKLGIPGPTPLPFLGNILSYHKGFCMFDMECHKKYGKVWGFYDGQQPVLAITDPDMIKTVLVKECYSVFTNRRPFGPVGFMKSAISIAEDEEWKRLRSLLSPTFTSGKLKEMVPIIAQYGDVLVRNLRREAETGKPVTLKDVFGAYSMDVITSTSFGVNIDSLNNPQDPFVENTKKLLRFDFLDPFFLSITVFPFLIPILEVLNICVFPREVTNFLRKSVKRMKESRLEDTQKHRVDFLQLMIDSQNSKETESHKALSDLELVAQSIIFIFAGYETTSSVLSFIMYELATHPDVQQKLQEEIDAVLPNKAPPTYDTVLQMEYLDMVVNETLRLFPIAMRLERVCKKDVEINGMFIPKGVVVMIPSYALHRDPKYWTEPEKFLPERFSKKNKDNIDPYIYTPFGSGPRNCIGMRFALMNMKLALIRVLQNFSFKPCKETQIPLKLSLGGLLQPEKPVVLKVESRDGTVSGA
Summary of the method: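 Luminescent readout of luciferin produced by CYP3A4 (20 nM) dealkylation of Luciferin-PPXE, 25 uM (its KM). NADPH-driven reaction ran 60 min at RT after 10 min compound preincubation; data scaled to 57 uM ketoconazole as 100% inhibition.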

[2] = target: Cytochrome P450 3A4 (Homo sapiens) (UniProt P08684); assay: qHTS Assay for Activators of Cytochrome P450 3A4 (AID 885); note: nearly all actives have a fitted effect of over 65% in size
Summary of the method: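 Luminescent readout of luciferin formed from 25 uM Luciferin-PPXE (KM level) by 20 nM CYP3A4 in 200 mM KPO4, with 60 min NADPH-driven reaction at room temperature after 10 min compound exposure. Ketoconazole (57 uM) defined 100% inhibition.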

[3] = Confirmation and Secondary Assay for Modulators of Hemoglobin Beta Chain Splicing at IVS2 654 locus (AID 910);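 note: HeLa cells stably carrying EGFP split by mutant beta-globin IVS2-654 intron; per-well total GFP intensity by laser scanning cytometry after 2-day treatment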
Summary of the method: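 Readout: per-well total peak green fluorescence (488 nm ex, 500–520 nm em) from objects 5–250 µm, reflecting correct splicing of an EGFP-654 reporter. Compounds were applied for 2 days at 37 °C to overnight-plated HeLa EGFP-654 cells; controls were DMSO and 500 nM IVS2-654 PNA.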

[4] = Confirmation and Secondary Assay for Modulators of Hemoglobin Beta Chain Splicing at IVS2 705 locus (AID 930);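 note: HeLa cells stably expressing the EGFP-705 splicing reporter; GFP fluorescence per well restored by corrected splicing of the IVS2-705 intron in EGFP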
Summary of the method: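 First, HeLa EGFP-705 cells are seeded at 500/well in Optimem with 2% FCS and left overnight. Next, compound or DMSO is added for 2 days. Finally wells are laser-scanned and total peak GFP intensity scored.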

[5] = qHTS Assay for Lipid Storage Modulators (AID 1519; calls by dose curve); details: Drosophila S3 cells, BODIPY lipid droplet/cell ratio, laser cytometry, cells loaded with oleic acid
Summary of the method: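 Cells seeded at 5,000 per well were treated with compounds over a concentration series and loaded with oleic acid (400 uM, as added). Lipid droplet fluorescence (488 nm excitation, 500-530 nm channel) was read by laser-scanning cytometry and normalized to 20 uM Triacsin C.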

Furin (Homo sapiens) = Furin (Homo sapiens) (UniProt P09958); assay: Furin counterscreen qHTS for Zika virus inhibitors (AID 1347149); note: nearly all actives have a fitted effect of over 70% in size; note: potency is the fitted concentration of half-maximal effect;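 for activity change, negative = inhibition: purified recombinant full-length human furin enzyme at 5 nM; fluorescence gain from furin cutting a BOC-RVRR-AMC peptide substrate over 15 min; top concentration of the series differs between compounds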
Sequence of Furin (Homo sapiens) (P09958 whole entry, looked up): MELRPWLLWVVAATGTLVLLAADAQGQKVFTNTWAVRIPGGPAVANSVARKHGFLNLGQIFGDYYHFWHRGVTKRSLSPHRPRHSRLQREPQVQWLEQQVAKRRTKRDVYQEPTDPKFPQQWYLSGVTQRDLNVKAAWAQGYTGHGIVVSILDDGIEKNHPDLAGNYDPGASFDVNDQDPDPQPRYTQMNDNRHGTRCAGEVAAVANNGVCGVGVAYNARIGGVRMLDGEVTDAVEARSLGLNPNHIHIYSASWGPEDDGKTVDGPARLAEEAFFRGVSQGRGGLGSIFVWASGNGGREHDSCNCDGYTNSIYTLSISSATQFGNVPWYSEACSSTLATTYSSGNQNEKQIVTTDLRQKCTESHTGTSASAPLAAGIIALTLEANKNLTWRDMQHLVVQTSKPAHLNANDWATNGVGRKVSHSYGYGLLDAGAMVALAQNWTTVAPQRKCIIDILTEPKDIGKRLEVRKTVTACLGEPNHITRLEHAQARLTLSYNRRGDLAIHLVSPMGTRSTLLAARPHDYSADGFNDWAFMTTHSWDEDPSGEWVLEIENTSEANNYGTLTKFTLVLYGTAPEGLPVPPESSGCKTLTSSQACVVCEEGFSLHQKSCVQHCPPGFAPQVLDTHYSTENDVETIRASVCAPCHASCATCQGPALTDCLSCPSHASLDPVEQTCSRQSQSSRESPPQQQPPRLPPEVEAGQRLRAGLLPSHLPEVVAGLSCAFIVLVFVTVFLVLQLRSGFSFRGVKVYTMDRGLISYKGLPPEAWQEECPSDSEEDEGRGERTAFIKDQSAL
Summary of the method: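 Counterscreen measures cleavage of 2 microM BOC-RVRR-AMC, below its ~15 microM Km, by 5 nM full-length human furin at pH 7.0 after a 15-min compound preincubation. Inhibition derives from the 15-min fluorescence increase at 37C.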

[6] = Tertiary RLuc qRT-PCR qHTS assay for Zika virus inhibitors (AID 1347169); note: top concentration of the series differs between compounds; nearly all actives have a fitted effect of over 55% in size
Summary of the method: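 Orthogonal cell-based infection assay using recombinant ZIKV-RLuc (Cambodian) in Vero cells; compound added prior to virus at MOI 1-2. Incubation lasts 48-72 hrs at 37 degrees C before live-cell Renilla substrate is added and luminescence measured.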

[7] = target: Cytochrome P450 1A2 (Homo sapiens) (UniProt P05177); assay: p450-cyp1a2 (AID 410; calls by dose curve)
Sequence of Cytochrome P450 1A2 (Homo sapiens) (P05177 whole entry, looked up): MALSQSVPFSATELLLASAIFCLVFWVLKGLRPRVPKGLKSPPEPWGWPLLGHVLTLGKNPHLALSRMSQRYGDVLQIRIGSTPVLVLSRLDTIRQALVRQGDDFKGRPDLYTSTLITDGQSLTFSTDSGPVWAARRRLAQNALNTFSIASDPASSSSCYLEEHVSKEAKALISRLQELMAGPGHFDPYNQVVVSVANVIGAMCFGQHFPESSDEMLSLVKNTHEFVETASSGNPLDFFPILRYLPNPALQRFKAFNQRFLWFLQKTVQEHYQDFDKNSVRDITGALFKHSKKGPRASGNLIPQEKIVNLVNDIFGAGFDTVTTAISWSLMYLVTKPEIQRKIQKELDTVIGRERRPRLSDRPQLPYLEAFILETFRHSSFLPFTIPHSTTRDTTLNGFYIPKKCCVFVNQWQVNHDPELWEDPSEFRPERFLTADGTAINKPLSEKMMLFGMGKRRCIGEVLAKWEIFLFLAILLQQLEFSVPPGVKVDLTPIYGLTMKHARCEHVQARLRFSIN
Summary of the method: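 20nM CYP1A2, 100uM Luciferin-ME (=Km), 100mM KPO4; cpd 10 min RT; +NADPH regen, 60 min RT; stop/detect 20 min; luminescence. Normalized to furafylline 57 uM = full inhibition.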

[8] = target: Glucocorticoid receptor (Homo sapiens) (UniProt P04150); assay: GR-GFP Redistribution (AID 450;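 active = compounds whose dose series gives a full or clear partial fitted curve of increased nuclear translocation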; note: potency is the fitted concentration of half-maximal effect); details: U2OS GR-GFP nuclear translocation, laser cytometry, 2 h
Sequence of Glucocorticoid receptor (Homo sapiens) (P04150 whole entry, looked up, the tested form may be a part): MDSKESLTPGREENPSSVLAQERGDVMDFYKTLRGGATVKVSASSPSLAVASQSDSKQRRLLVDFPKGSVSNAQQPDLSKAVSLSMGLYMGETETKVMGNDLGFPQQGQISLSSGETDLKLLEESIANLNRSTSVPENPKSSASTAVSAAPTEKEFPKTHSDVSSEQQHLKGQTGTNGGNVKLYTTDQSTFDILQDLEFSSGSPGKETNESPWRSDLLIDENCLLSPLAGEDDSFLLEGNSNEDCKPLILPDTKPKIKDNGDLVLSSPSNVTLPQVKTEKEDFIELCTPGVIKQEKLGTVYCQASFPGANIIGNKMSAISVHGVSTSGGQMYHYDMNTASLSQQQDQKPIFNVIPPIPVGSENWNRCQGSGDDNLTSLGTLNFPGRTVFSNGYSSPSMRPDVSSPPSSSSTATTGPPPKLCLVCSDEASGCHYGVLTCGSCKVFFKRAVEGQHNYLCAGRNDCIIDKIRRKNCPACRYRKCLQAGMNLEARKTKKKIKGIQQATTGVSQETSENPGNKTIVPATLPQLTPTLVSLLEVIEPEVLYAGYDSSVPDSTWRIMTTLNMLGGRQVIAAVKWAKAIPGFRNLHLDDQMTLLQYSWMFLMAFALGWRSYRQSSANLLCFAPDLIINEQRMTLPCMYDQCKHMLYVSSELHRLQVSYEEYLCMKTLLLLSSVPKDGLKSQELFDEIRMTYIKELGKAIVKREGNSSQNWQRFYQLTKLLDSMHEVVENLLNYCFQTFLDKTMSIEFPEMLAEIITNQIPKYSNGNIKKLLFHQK

[9] = target: Glucocorticoid receptor (Homo sapiens) (UniProt P04150); assay: GR-EFC Redistribution (AID 451; calls by dose curve; note: potency is the fitted concentration of half-maximal effect); details: CHO-K1 GR-EFC translocation, beta-gal luminescence, 2 h
Summary of the method: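 Translocation of GR-ED fusion to nuclear EA restores b-gal, read by luminescence after 1 h room-temperature detection. Engineered CHO-K1 biosensor cells, 1,000/well, exposed 2 h at 37 C to titrations up to 46 uM final.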

[10] = target: Mitogen-activated protein kinase 10 (Mus musculus) (UniProt Q61831); assay: JNK3 AlphaScreen Assay (AID 530; active = well fitted curve in either direction with a large enough effect, not every such curve was filed as active;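 note: kinase came from lysate of stimulated human HepG2 cells; signal reports phosphorylation of biotinylated GST-cJun 1-79 at Ser73 with 10 µM ATP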)
Summary of the method: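 Kinase buffer: 20 mM Tris-HCl pH 7.6, 10 mM MgCl2, 1 mM DTT, 0.1 mM Na3VO4, 0.01% Tween-20; ATP 10 uM. Substrate biotin-GST-cJun(1-79), enzyme from activated HepG2 lysates. Detection by Ser73 phospho-antibody AlphaScreen.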

[11] = target: DNA dC->dU-editing enzyme APOBEC-3G (Homo sapiens) (UniProt Q9HC16); assay: qHTS for inhibitors of Vif-A3G interactions: Validation (AID 588379)
Sequence of DNA dC->dU-editing enzyme APOBEC-3G (Homo sapiens) (Q9HC16 whole entry, looked up): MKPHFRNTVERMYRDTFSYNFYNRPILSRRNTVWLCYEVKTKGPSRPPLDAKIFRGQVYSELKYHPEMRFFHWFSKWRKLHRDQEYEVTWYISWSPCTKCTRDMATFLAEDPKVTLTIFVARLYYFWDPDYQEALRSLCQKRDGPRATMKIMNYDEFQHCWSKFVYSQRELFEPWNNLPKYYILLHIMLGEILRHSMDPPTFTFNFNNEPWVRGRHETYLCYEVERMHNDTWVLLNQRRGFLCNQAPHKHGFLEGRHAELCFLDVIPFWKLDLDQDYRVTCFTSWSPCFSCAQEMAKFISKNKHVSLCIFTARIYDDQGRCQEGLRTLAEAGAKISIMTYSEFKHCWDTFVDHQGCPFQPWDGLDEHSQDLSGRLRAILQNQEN
Summary of the method: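 Yellow fluorescence (Ex 488, Em 500-530) of Vif-coexpressing HeLa A3G-eYFP cells, scanned by Acumen cytometer, reports blocked A3G degradation. Cells plated at 700/well overnight at 37 deg C before compound addition, then a further overnight compound incubation at 37 deg C.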

[12] = system: Zika virus NS2B-NS3 protease (unlinked); assay: Optimization of GU AMC qHTS for Zika virus inhibitors: Unlinked NS2B-NS3 protease assay (AID 1347151); note: potency is the fitted concentration of half-maximal effect; nearly all actives have a fitted effect of over 80% in size
Summary of the method: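 Percent inhibition is derived from the 15-min change in AMC fluorescence, normalized against no-inhibitor and no-enzyme controls, then fitted to a 4-parameter Hill curve. Aprotinin was the intraplate control.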

[13] = Vero cells viability qHTS for Zika virus inhibitors (AID 1347167)
Summary of the method: (§1)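 Luminescent ATP readout (CellTiter Glo) after 30 min at 37 degrees C gives viability; cells in DMEM + 4% FBS were treated 24 to 48 hours with compound, following overnight attachment.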

[14] = HepG2 cells viability qHTS for Zika virus inhibitors (AID 1347168)
Summary of the method: as §1

[15] = Primary qHTS for small molecule stabilizers of the endoplasmic reticulum resident proteome: Secreted ER Calcium Modulated Protein (SERCaMP) assay (AID 1508630)
Summary of the method: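 The SH-SY5Y reporter protocol was run at 3 concentrations up to 38.3 uM (primary) or 11 concentrations (follow-up): 16 h compound, 100 nM thapsigargin for 4 h, then extracellular luciferase luminescence.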

[16] = target: Cytochrome P450 2D6 (Homo sapiens) (UniProt P10635); assay: Cytochrome P450 family 2 subfamily D member 6 (CYP2D6) small molecule antagonists: luciferase biochemical (cell-free) qHTS assay (AID 1645840; active = well fitted curve in the direction sought with a large enough effect in the repeat runs; an effect the other way counts as inactive or inconclusive; note: nearly all actives have a fitted effect of over 55% in size)
Sequence of Cytochrome P450 2D6 (Homo sapiens) (P10635 whole entry, looked up): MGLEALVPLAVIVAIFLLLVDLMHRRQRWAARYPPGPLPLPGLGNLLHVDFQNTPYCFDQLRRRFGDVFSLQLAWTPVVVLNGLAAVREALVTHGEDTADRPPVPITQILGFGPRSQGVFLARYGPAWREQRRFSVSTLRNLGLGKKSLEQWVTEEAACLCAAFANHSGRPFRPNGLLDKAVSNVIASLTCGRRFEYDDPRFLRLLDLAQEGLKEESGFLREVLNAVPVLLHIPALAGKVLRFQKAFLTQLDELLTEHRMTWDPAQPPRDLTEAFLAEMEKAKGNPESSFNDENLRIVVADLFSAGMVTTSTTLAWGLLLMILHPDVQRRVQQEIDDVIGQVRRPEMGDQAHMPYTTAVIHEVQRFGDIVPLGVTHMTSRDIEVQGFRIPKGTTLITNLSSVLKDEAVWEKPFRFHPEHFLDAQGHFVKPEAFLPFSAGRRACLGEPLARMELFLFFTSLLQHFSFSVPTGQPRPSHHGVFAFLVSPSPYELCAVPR
Summary of the method: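 P450-Glo CYP2D6 system: proluciferin substrate converted by enzyme to luciferin, read by luminescence proportional to activity. Enzyme-substrate mix with compound 10 min at room temperature, then NADPH regeneration 1 h before detection reagent.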

[17] = system: Zika virus NS2B-NS3 protease (linked construct); assay: Confirmatory screen NINDS AMC qHTS for Zika virus inhibitors (AID 1347152); note: potency is the fitted concentration of half-maximal effect; nearly all actives have a fitted effect of over 70% in size
Summary of the method: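 In this dose-response qHTS, AMC release from 10 microM Bz-Nle-KRR-AMC by 1 nM linked protease is measured over 15 minutes (about 20% conversion) at pH 8.0. Percent inhibition is fitted to a 4-parameter Hill curve.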

[18] = system: Zika virus NS2B-NS3 protease (unlinked complex); assay: Confirmatory screen GU AMC qHTS for Zika virus inhibitors (AID 1347153);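 note: enzyme at 25 nM with substrate at 10 µM below its Km of 18.3 µM; potency is the fitted concentration of half-maximal effect; nearly all actives have a fitted effect of over 70% in size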
Summary of the method: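 Compounds were preincubated 15 min at room temperature with 25 nM noncovalent NS2B-NS3 protease at pH 8.0; AMC substrate added at 10 microM and 15-min fluorescence gain (340/450 nm) converted to percent inhibition, fitted 4-parameter.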

[19] = system: Zika virus NS2B-NS3 protease; assay: Primary screen GU AMC qHTS for Zika virus inhibitors (AID 1347154); note: potency is the fitted concentration of half-maximal effect; nearly all actives have a fitted effect of over 70% in size
Summary of the method: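 Fluorogenic AMC-substrate cleavage by noncovalent NS2B-NS3 protease complex (25 nM, pH 8.0 Tris buffer with Tween 20) followed for 15 minutes at room temperature (~20% conversion). Percent inhibition from ex340/em450 signal change, fitted by 4-parameter Hill equation.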

[20] = Confirmatory screen NINDS Rhodamine qHTS for Zika virus inhibitors (AID 1347161); note: potency is the fitted concentration of half-maximal effect; nearly all actives have a fitted effect of over 60% in size
Summary of the method: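 Kinetic fluorescence (Ex 480 nm, Em 540 nm) over 15 min with 1.5 microM Rhodamine110 peptide and 25 nM linked protease.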

[21] = system: Zika virus NS2B-NS3 protease (linked construct); assay: 384 well plate NINDS Rhodamine confirmatory qHTS for Zika virus inhibitors (AID 1347164); note: potency is the fitted concentration of half-maximal effect; nearly all actives have a fitted effect of over 65% in size
Summary of the method: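 Compounds are incubated about 15 minutes with linked protease (5, 30 or 60 nM final). Rhodamine 110-tagged Ac-LKRR substrate (10 microM final) is added and fluorescence measured after 25 minutes.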

[22] = system: Zika virus NS2B-NS3 protease (linked); assay: 384 well plate NINDS AMC confirmatory qHTS for Zika virus inhibitors (AID 1347163); note: potency is the fitted concentration of half-maximal effect; nearly all actives have a fitted effect of over 50% in size
Summary of the method: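 Enzyme (5, 30 or 60 nM final) first met test compounds for ~15 min. The AMC-tagged peptide Ac-VKTGKR-AMC followed at 30 microM. Fluorescence was then recorded at 25 min and scaled against no-enzyme and no-inhibitor wells.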

## O=C1C=CC(=O)c2c(O)c(Cl)c(Cl)c(O)c21
[1]
  Potency: 31.6 µM (active)
[2]
  Potency: inactive
[3]
  outcome: inactive
[4]
  outcome: inactive
[5]; at 57.5 µM (top of the series)
  activity change, negative = inhibition: 5.17% (inactive)
[5]; measured here: cell count channel max response
  max response: 0.303%
[5]; measured here: lipid channel max response
  max response: 7.95%
Furin (Homo sapiens)
  Potency: inactive
[6]
  Potency: inactive

## Cc1c2oc3c(C)ccc(C(=O)N[C@@H]4C(=O)N[C@@H](C(C)C)C(=O)N5CCC[C@@H]5C(=O)N(C)CC(=O)N(C)[C@@H](C(C)C)C(=O)O[C@H]4C)c3nc-2c(C(=O)N[C@@H]2C(=O)N[C@@H](C(C)C)C(=O)N3CCC[C@@H]3C(=O)N(C)CC(=O)N(C)[C@@H](C(C)C)C(=O)O[C@H]2C)c(N)c1=O (I: [aThr]V[dP][Sar][NMeV] / II: [aThr]V[dP][Sar][NMeV]; ester I:1-I:C, II:1-II:C; linker I:N-II:N via Actinocin(9to1))
[7]
  Potency: inactive
[8]
  Potency: > 46 µM (inactive)
[9]
  Potency: > 46 µM (inactive)
[10]
  Potency: inactive
[2]
  Potency: inactive
[11]
  Potency: inactive
[12]
  Potency: 27.1 µM (active)
[13]
  Potency: inactive
[14]
  Potency: inactive
[15]
  Potency: inactive
[16]
  Potency: inactive

## CCCCc1nn(-c2ccccc2C(F)(F)F)c(=O)n1Cc1ccc(-c2ccccc2S(=O)(=O)NC(=O)c2sccc2C)cc1
[17]
  Potency: 24.1 µM (active)
[18]
  Potency: 21.5 µM (active)
[19]
  Potency: 21.2 µM (active)
[20]
  Potency: 4.41 µM (active)
[21]
  Potency: 28.2 µM (active)
[13]
  Potency: inactive
[14]
  Potency: inactive
[15]
  Potency: inactive

## O=C(O)COc1ccc(-c2nccc3c2C(=O)N(Cc2ccccc2)CC(COc2ccc4cccnc4c2)O3)cc1 (centres undefined)
Furin (Homo sapiens)
  Potency: 49.4 µM (active)
[21]
  Potency: 44.7 µM (active)
[6]
  Potency: inactive

## CC(C)CN1CC(COc2ccc3ccccc3c2)Oc2ccnc(-c3ccc(OCC(=O)O)cc3)c2C1=O (centres undefined)
Furin (Homo sapiens)
  Potency: inactive
[22]
  Potency: 355 µM (active)
[21]
  Potency: 39.8 µM (active)
